Screening results deposited in PubChem by National Center for Advancing Translational Sciences (NCATS).
Only some compounds are listed: those with a hit (about 3.3% of all), similar ones and a draw of the others.
USP1 inh: Inhibitors of USP1/UAF1: Primary Screen | 0.23% of 390,000 active | Ubiquitin carboxyl-terminal hydrolase 1 (Homo sapiens), O94782 | recombinant USP1/UAF1, Ub-Rhodamine cleavage fluorescence | Potency, µM (top dose mostly 57.1 µM), for the others: at the highest dose activity change, negative = inhibition, actives largely listed as inhibitors | AID 743255, 2014; note: potency is the fitted concentration of half-maximal effect; nearly all actives have a fitted effect of over 60% in size
Target sequence (O94782 whole entry, looked up): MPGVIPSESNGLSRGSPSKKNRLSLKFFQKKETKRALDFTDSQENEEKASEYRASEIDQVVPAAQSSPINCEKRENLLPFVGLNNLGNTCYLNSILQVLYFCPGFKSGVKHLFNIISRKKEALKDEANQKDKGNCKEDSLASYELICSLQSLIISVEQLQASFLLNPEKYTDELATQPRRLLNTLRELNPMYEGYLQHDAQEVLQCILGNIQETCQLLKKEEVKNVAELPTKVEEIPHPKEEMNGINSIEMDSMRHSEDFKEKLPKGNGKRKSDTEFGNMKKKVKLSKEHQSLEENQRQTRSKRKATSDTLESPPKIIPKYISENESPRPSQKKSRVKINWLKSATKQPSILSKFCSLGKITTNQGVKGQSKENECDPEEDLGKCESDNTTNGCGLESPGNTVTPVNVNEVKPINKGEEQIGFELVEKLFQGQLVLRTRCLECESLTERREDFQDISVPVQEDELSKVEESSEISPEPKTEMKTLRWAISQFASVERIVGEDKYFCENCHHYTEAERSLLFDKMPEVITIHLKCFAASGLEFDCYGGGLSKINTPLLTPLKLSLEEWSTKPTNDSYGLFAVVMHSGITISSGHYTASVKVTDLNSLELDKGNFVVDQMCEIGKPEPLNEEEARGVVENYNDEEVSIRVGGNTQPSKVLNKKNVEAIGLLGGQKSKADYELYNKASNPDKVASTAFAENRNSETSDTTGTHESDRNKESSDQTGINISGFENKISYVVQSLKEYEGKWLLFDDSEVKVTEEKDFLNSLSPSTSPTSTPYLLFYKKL
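High-throughput fluorogenic screen: 1nM USP1/UAF1 complex, Ub-Rho substrate 150nM final, 50mM HEPES pH 7.8 with 0.5mM EDTA, 0.1 mg/ml BSA, 1mM TCEP and 0.01% Tween-20.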
USP2a block: qHTS Assay for Inhibitors of Ubiquitin-specific Protease USP2a Using CHOP2 as the Reporter. Ubiquitin carboxyl-terminal hydrolase 2 (Homo sapiens), O75604. USP2 core, Ub-CHOP2 coupled fluorogenic reporter, 485/531. Potency, µM (titrated, usually from 38.3 µM), inactives show at the top dose activity change, negative = inhibition, hits mostly inhibitors. 0.01% of 330,000 active. AID 463254, 2010;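 note: potency is the fitted concentration of half-maximal effect; plate controls were DMSO wells for no effect and full inhibition by NEM control for full effect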
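USP2 core (10nM final) preincubated 30min RT with compound in 20mM Tris-HCl pH 8.0, 2mM CaCl2, 2mM beta-mercaptoethanol, 0.05% CHAPS; 25nM Ub-CHOP2 plus 25nM reporter substrate added, fluorescence (Ex485/Em531) read after 60min.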
PI5P4Ka inh: qHTS for Inhibitors of phosphatidylinositol 5-phosphate 4-kinase (PI5P4K). PI5P4Kalpha enzyme, ADP-Glo luminescence, 60 min; stronger effect = lower value. max response, %. 1.2% of 330,000 active. AID 652105, 2013; active = max response of -50% or lower; inconclusive = between -30% and -50%; inactive = -30% or higher; note: value at the top dose of about 77 µM
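PI5P4Kalpha ADP-Glo assay; 5 microM ATP final; 60 min RT reaction; HEPES pH 7.4/EGTA/CHAPS, 5% DMSO; controls lacking substrate or enzyme; luminescent end-point.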
WRN helicase inh: qHTS for Inhibitors of WRN Helicase; WRN helicase unwinding, fluorescent forked duplex, kinetic; Potency, µM (titrated, usually from 114 µM), for inactives: top-dose activity change, negative = inhibition, usual class: inhibitors; 0.46% of 360,000 active; AID 651768, 2012; note: potency is the fitted concentration of half-maximal effect; nearly all actives have a fitted effect of over 55% in size
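Enzyme (20 nM final) and test compound sit together 15 min at room temperature before substrate addition. Substrate is a single-forked duplex oligonucleotide (100 nM) labelled with fluorophore and quencher, with 2 mM ATP; helicase unwinding raises red fluorescence, read kinetically.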
PLK1 PBD block: qHTS for Inhibitors of PLK1-PDB (polo-like kinase 1 - polo-box domain): Primary Screen; Plk1 PBD binding of FITC phosphopeptide, fluorescence polarization; Potency, µM, without a hit: max response, negative = inhibition, most hits filed as inhibitors; 2.8% of 360,000 active; AID 720504, 2013; note: potency is the fitted concentration of half-maximal effect; series mostly up to about 57 µM; nearly all actives have a fitted effect of over 65% in size
Starred values were filed as active, the others as inactive; u = inconclusive; x = no result shown; [ ] = dose if it differs, or a comment. Unless noted, calls come from the whole dose curve; as a rule, active = well fitted curve in the direction sought with a large enough effect; inconclusive = small, poorly fitted or top-dose-only effect, or another doubt; inactive = no such curve, though single readings can be large; an effect the other way counts as inactive or inconclusive. Unless noted, % is set by controls: 0 for no effect and ±100 for the full control effect.

SMILES | USP1 inh | USP2a block | PI5P4Ka inh | WRN helicase inh | PLK1 PBD block
O=c1c2ccccc2nc(-c2ccccc2)n1-c1ccccc1 | -10% | 0% | 1 | -3% | 1%
Cc1ccc(N2C(=O)NC(=O)/C(=C\c3cc(C)n(-c4ccc(C(=O)O)cc4)c3C)C2=O)cc1 | -8% | -1% | -26 | -4%[11.6 µM] | u
CN(C)c1ccc(/C=C2\C(=O)NC(=O)N(Cc3ccc(F)cc3)C2=O)cc1 | -3% | 0% | -22 | -13% | 1.2µM*
C1CCC2S[C@H]3CCCCC3NC2C1 (some centres not stated) | -10% | -1% | -1 | -7% | -2%
CCOC(=O)Cn1cc(C=C2C(=O)N(C)C(=O)N(C)C2=O)c2ccccc21 | u | -1% | -5 | -17% | u
c1ccc(OCc2ccc(CCCN3CCOCC3)cc2)cc1 | -4% | -1% | 7 | u | -5%
O=C1NC(=O)N(c2ccc3c(c2)OCO3)C(=O)/C1=C/c1cccs1 | -22% | 4% | -27 | -17% | 2.1µM*
Cc1nc2cc([N+](=O)[O-])ccc2c(=O)n1-c1cccc(Br)c1 | 1% | x | 12 | -1% | 0%
CN1CCC(O)(c2cccs2)C(C(=O)c2cccs2)C1 (configuration not stated) | -17% | 2% | -4 | u | 27µM*
C=CCNC(=S)Nc1ccc(OC(=O)Nc2ccc(Cl)c(Cl)c2)cc1 | -17% | 5% | 16 | 8% | 9.5µM*
Cc1cc(/C=C2\C(=O)NC(=O)N(Cc3ccco3)C2=O)c(C)n1-c1ccc(O)cc1 | -14% | -16% | -83* | u | -29%
Oc1c(Br)c(Br)c(Br)c(Br)c1Br | u | 2% | -60* | -29% | 27µM*
CCc1ccc(N2C(=O)NC(=O)/C(=C\c3cc(C)n(-c4cc(C(=O)O)cc(C(=O)O)c4)c3C)C2=O)cc1 | 1% | -24% | -64* | u | u
Cc1cc(/C=C2\C(=O)NC(=O)N(Cc3ccccc3Cl)C2=O)c(C)n1-c1ccc(C(=O)O)cc1 | -11% | 0% | -52* | 56µM* | 11µM*
COc1cccc(NC(=O)c2cccn(Cc3ccccc3C)c2=O)c1 | -13% | x | x | x | x
Cc1cc(/C=C2/C(=O)NC(=O)N(c3ccccc3)C2=O)c(C)n1-c1ccc(F)cc1 | -6% | x | -7 | -15% | u
CCOc1cc(/C=C2\C(=O)NC(=O)N(CCc3ccc(F)cc3)C2=O)ccc1O | -17% | 5% | -58* | -11% | 1.7µM*
CN1C(=O)C(=Cc2ccc(Sc3ccccc3)o2)C(=O)N(C)C1=S | -17% | x | u | u | 2.7µM*
COC(=O)C1=C(C)NC(C)=C(C(=O)OC)C1c1ccccc1[N+](=O)[O-] | 8% | 0% | -58* | 4% | u
CN1C(=O)C(=Cc2cn(CC(=O)N3CCCCC3)c3ccccc23)C(=O)N(C)C1=O | u | -4% | -4 | 5% | 13µM*
Cc1cccc(N2C(=O)NC(=O)/C(=C\C=C\c3ccco3)C2=O)c1 | -15% | 4% | -25 | -34% | u
Cc1cccc(NC2=NCCCS2)c1 | -25% | 2% | 4 | 2% | -2%
Cc1cc(N2CCOCC2)ccc1/C=C1\C(=O)NC(=O)N(c2ccccc2)C1=O | -13% | 2% | -26 | -6% | 12µM*
CCOC(=O)[C@]12Cc3cc(OC)ccc3[C@H]1N(CC(=O)OC)C(=O)c1ccccc12 | x | x | -1 | -3% | -2%
C[C@@]12CC[C@@H](c3cc4c(cc3C1)OCO4)N2c1ccccc1 | x | x | 0 | 2% | -1%
SMILES | USP1 inh | USP2a block | PI5P4Ka inh | WRN helicase inh | PLK1 PBD block
COCCN1C(=O)NC(=O)/C(=C\c2ccc(Br)cc2)C1=O | -18% | 1% | u | 4% | 5.3µM*
Cc1ccc2c(c1)=C/C(=C\c1c(O)[nH]c(=S)[nH]c1=O)C(=O)N=2 | x | 2% | x | x | x
COC1CC2C=C(C)C=CC=CC(=O)NC(c3ccccc3)CC=CCCC(O)CC(=O)C2=C1O (configuration not stated) | x | x | -84* | u | -27%
CCOC(=O)[C@]12Cc3cc(OC)ccc3[C@H]1N(C)C(=O)c1cc(OC)ccc12 | x | x | 0 | 2% | 9.5µM*
COP(=S)(OC)SCn1nnc2ccccc2c1=O | -5% | x | -12 | x | 8.4µM*
Cc1c(Cl)cccc1N1C(=O)NC(=O)/C(=C\c2cc(C)n(-c3cccc(C(=O)O)c3C)c2C)C1=O | 5% | -1% | -25 | -5%[11.6 µM] | 27µM*
CN(C)S(=O)(=O)c1cc(NC(=O)COC(=O)Cc2ccccc2)ccc1Cl | -1% | -3% | -11 | -22% | 30µM*
Cc1ccc2c(C)cccc2c1 | -2% | x | -71* | 3% | u
O=C1CN=C(c2ccccc2)c2cc(Cl)ccc2N1Cc1ccc(Cl)cc1 | -22% | x | x | x | x
O=C1NC(=O)N(c2ccc3c(c2)OCO3)C(=O)/C1=C/c1ccsc1 | -5% | 2% | -16 | 4% | 7.5µM*
O=c1c2ccccc2sn1-c1ccc(Cl)cc1 | -23% | x | -100* | -3% | 3µM*
C[C@H]1COC(=O)[C@H](Cc2ccc(F)cc2)CC/C=C/C[C@@H](CC(=O)N(CCO)Cc2ccccc2)C(=O)N1 | u | -8% | 4 | -4% | -5%
COC(=O)c1ccc(C(c2c(C)[nH][nH]c2=O)c2c(C)[nH][nH]c2=O)cc1 | -20% | 0% | -2 | 3% | 21µM*
O=C(N/N=C\C1C(=O)NC(=S)N(c2ccccc2)C1=O)c1ccc(O)cc1 (configuration not stated) | -14% | 4% | -57* | 3% | -24%
CC(=O)OC1N=C(c2ccccc2Cl)c2cc(Br)ccc2N(C)C1=O (configuration not stated) | -5% | 1% | 1 | 12% | -6%
COc1ccc(NC(=O)CN2C(=O)CN=C(c3ccccc3)c3ccccc32)c(OC)c1 | -16% | x | x | x | x
CCCCCN1C(=O)c2cc(OC)ccc2[C@@]2(C(=O)OCC)Cc3cc(OC)ccc3[C@@H]12 | x | x | 4 | -2% | 4.7µM*
CCOC(=O)[C@]12Cc3cc(C)ccc3[C@H]1N(Cc1ccccc1)C(=O)c1cc(OC)ccc12 | x | x | 1 | -7% | u
CNc1cc(Cl)c2nonc2c1[N+](=O)[O-] | -22% | 2% | 2 | u | 8.4µM*
